# Laboratory results taken from PubChem BioAssay (NCATS).
# Values joined by “and” are separate entries in the source; they are usually repeats but may differ in a detail not shown here. Equal values may be shown once. Inconclusive results are not listed. A call without a number means that no potency is given here. Active and inactive are the calls of the source. Unless noted, calls follow the shape of the dose curve; as a rule, active = well fitted curve in the direction sought with a large enough effect; inconclusive = small, poorly fitted or top-dose-only effect, or another doubt; inactive = no such curve, though single readings can be large; an effect the other way counts as inactive or inconclusive.
# Key:
# [1] = target: Calcium and integrin-binding protein 1 (Homo sapiens) (UniProt Q99828); test: Primary qHTS for Identification of Calcium Integrin Binding Protein 1 (CIB1) Competitor (AID 1508620);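 also: GST tagged CIB1 binding a fluorescein labelled alphaIIb integrin peptide tracer; top concentration of the series differs between compounds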
# Sequence of Calcium and integrin-binding protein 1 (Homo sapiens) (Q99828 whole entry, looked up): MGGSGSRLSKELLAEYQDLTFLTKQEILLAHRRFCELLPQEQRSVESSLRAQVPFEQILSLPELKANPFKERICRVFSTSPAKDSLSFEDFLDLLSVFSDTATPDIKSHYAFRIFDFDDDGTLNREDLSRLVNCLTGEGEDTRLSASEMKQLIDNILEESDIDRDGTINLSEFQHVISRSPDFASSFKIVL
# Method in brief: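 CIB1-GST (1 uM final) and compound incubated 15 min at room temperature before adding FITC-alphaIIb peptide tracer (100 nM final). Competition for binding read by fluorescence polarization (ex 480, em 540) after another 15 min at room temperature.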
# [2] = Primary qHTS for small molecule stabilizers of the endoplasmic reticulum resident proteome: Secreted ER Calcium Modulated Protein (SERCaMP) assay (AID 1508630)
# Method in brief: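 The SH-SY5Y reporter protocol was run at 3 concentrations up to 38.3 uM (primary) or 11 concentrations (follow-up): 16 h compound, 100 nM thapsigargin for 4 h, then extracellular luciferase luminescence.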
# [3] = target: Cytochrome P450 2D6 (Homo sapiens) (UniProt P10635); test: Cytochrome P450 family 2 subfamily D member 6 (CYP2D6) small molecule antagonists: luciferase biochemical (cell-free) qHTS assay (AID 1645840; active = well fitted curve in the direction sought with a large enough effect in the repeat runs; an effect the other way counts as inactive or inconclusive; also: nearly all actives have a fitted effect of over 55% in size; also: potency is read from the fitted curve at half-maximal effect)
# Sequence of Cytochrome P450 2D6 (Homo sapiens) (P10635 whole entry, looked up): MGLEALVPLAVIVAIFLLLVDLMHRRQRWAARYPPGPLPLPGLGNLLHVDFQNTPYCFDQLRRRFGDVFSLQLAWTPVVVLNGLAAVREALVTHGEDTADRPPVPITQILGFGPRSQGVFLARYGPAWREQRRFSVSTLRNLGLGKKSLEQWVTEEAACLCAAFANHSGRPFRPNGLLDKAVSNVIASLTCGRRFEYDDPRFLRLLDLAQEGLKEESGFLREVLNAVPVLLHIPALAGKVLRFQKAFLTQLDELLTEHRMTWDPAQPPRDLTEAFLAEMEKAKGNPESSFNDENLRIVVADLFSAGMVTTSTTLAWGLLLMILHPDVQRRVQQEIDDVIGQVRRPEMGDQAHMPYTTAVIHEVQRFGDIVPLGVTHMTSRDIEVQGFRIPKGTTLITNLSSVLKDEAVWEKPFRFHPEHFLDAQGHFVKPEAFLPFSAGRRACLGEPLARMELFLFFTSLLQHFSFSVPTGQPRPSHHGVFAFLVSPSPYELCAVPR
# Method in brief: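 P450-Glo CYP2D6 system: proluciferin substrate converted by enzyme to luciferin, read by luminescence proportional to activity. Enzyme-substrate mix with compound 10 min at room temperature, then NADPH regeneration 1 h before detection reagent.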
# [4] = target: Cytochrome P450 2C9 (Homo sapiens) (UniProt P11712); test: Cytochrome P450 family 2 subfamily C member 9 (CYP2C9) small molecule antagonists: luciferase biochemical (cell-free) qHTS assay (AID 1645842; active = well fitted curve in the direction sought with a large enough effect in the repeat runs; an effect the other way counts as inactive or inconclusive; also: nearly all actives have a fitted effect of over 55% in size; also: potency is read from the fitted curve at half-maximal effect)
# Sequence of Cytochrome P450 2C9 (Homo sapiens) (P11712 whole entry, looked up): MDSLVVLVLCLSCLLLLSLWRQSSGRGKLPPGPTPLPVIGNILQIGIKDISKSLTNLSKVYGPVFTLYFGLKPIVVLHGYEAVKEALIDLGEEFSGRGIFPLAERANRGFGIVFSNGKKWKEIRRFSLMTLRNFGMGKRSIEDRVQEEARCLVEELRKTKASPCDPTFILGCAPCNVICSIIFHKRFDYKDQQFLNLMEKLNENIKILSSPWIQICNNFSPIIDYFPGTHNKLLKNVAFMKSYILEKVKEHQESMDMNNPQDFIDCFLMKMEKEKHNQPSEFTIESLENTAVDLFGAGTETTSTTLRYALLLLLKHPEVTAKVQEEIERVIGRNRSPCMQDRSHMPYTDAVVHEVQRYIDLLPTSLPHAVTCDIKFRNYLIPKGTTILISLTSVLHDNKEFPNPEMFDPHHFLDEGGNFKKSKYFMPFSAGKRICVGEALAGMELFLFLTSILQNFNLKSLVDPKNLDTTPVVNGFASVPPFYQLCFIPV
# Method in brief: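 P450-Glo CYP2C9 system: proluciferin substrate with enzyme in mix containing 0.4% BSA, 10 min at room temperature, then NADPH regeneration solution added and incubated 1 h at 37C. Detection reagent stopped reaction; luminescence read after 20 min as RLU.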
# [5] = Primary qHTS for inhibitors of nuclear receptor binding SET domain protein 2 (NSD2) in an isogenic RCH-ACV NSD2 p.E1099K mutant (9B) (AID 1645876); also: potency is read from the fitted curve at half-maximal effect; nearly all actives have a fitted effect of over 70% in size
# [6] = target: Cytochrome P450 3A4 (Homo sapiens) (UniProt P08684); test: Cytochrome P450 family 3 subfamily A member 4 (CYP3A4) small molecule antagonists: luciferase qHTS assay (AID 1645841; active = well fitted curve in the direction sought with a large enough effect in the repeat runs; an effect the other way counts as inactive or inconclusive; also: nearly all actives have a fitted effect of over 45% in size)
# Sequence of Cytochrome P450 3A4 (Homo sapiens) (P08684 whole entry, looked up): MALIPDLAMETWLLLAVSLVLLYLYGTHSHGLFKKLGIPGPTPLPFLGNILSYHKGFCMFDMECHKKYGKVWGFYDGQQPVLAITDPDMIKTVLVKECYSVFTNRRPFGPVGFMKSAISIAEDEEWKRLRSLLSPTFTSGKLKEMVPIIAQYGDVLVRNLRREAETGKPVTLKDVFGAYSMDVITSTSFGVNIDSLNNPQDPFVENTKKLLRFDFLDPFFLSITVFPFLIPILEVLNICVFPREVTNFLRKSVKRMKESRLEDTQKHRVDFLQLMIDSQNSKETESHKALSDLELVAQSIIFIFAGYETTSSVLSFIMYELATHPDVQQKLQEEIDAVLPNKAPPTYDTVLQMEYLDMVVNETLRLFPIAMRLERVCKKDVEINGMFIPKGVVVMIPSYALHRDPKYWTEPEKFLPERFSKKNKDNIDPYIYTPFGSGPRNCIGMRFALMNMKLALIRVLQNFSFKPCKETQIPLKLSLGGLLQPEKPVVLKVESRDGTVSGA
# Method in brief: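 Luminescent CYP3A4 activity readout: compounds plus enzyme-substrate mix 10 min at room temperature, reaction started with NADPH regenerating system for 1 h, stopped with detection reagent, read after 20 min. Ketoconazole served as control.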
# [7] = Primary qHTS for inhibitors of nuclear receptor binding SET domain protein 2 (NSD2) in an RCH-ACV wild type WT cells (2C) (AID 1645877); also: potency is read from the fitted curve at half-maximal effect; nearly all actives have a fitted effect of over 70% in size
# [8] = target: N-terminal Xaa-Pro-Lys N-methyltransferase 1 (Homo sapiens) (UniProt Q9BV86); test: Confirmatory qHTS for Inhibitors of N-terminal methyltransferase 1 (NTMT1): MTaseGlo Assay (AID 1645874); also: potency is read from the fitted curve at half-maximal effect; nearly all actives have a fitted effect of over 65% in size
# Sequence of N-terminal Xaa-Pro-Lys N-methyltransferase 1 (Homo sapiens) (Q9BV86 whole entry, looked up): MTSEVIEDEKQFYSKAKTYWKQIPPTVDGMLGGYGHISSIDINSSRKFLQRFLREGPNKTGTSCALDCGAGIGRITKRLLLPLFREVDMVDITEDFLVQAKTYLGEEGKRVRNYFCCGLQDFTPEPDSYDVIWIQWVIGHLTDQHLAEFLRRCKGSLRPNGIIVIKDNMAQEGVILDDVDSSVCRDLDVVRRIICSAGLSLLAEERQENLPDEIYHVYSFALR
# Method in brief: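 Room-temperature NTMT1 reaction, 30 min, with 100 uM SAM and 1 uM SPKRIA substrate; enzyme 125 nM. Read-out: MTase-Glo luminescence, normalized to no-enzyme and DMSO controls.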
structure (smiles),measurement,setting,value
CCC(CC)[C@H](NC(C)=O)[C@@H]1[C@H](O)[C@@H](C(=O)O)C[C@@H]1N=C(N)N,Potency,[1],inactive
same,Potency,[2],inactive
CCC(=O)NC[C@H](Cc1ccc(OCCc2nc(-c3ccccc3)oc2C)cc1)NC(C)=CC(=O)c1ccc(C(F)(F)F)cc1,Potency,[1],inactive
same,Potency,[2],inactive
OC[C@H]1O[C@@H](Oc2cc(O)cc(C=Cc3ccc(O)cc3)c2)[C@H](O)[C@@H](O)[C@H]1O,Potency,[1],inactive
same,Potency,[2],inactive
Cc1ccc([C@@H]2O[C@H](CO)[C@@H](O)[C@H](O)[C@@H]2O)cc1Cc1ccc(-c2ccc(F)cc2)s1,Potency,[1],inactive
same,Potency,[2],inactive
same,Potency,[3],23.9 µM (active)
same,Potency,[4],12 µM (active)
CCOC1OC(=O)C[C@H]1NC(=O)[C@@H]1CCCN1C(=O)[C@@H](NC(=O)c1ccc(N)c(Cl)c1)C(C)(C)C (some centres undefined),Potency,[1],inactive
same,Potency,[2],inactive
O=C(Nc1ccccc1Br)N[C@@H]1CCN(c2ccc(C(F)(F)F)cn2)C1,Potency,[1],inactive
same,Potency,[2],inactive
same,Potency,[3],15.1 µM (active)
same,Potency,[4],23.9 µM (active)
O=c1c(-c2ccc(O)cc2)coc2cc(O[C@@H]3O[C@H](CO)[C@H](O)[C@H](O)[C@H]3O)ccc12,Potency,[1],inactive
same,Potency,[2],inactive
COc1cc(O)c2c(c1)C(=O)c1cc(C)cc(O)c1C2=O,Potency,[1],inactive
same,Potency,[2],inactive
CCn1c(C(=O)N(C2CC2)C2CC2)cc2c3c(ncn3C)c(Nc3cc(C)n(C)n3)nc21,Potency,[1],inactive
same,Potency,[2],inactive
same,Potency,[3],inactive
same,Potency,[4],7.56 µM (active)
same,Potency,[5],11.5 µM (active) and 16.6 µM (active)
O=C1NC(=O)C(=Cc2ccc3c(c2)OC(F)(F)O3)S1,Potency,[1],inactive
same,Potency,[2],inactive
COc1cccc2c1CCCC2CCCN1CCN(C2CCCCC2)CC1 (centres undefined),Potency,[1],inactive
same,Potency,[2],inactive
same,Potency,[3],2.13 µM (active)
same,outcome,[6],inactive
same,Potency,[4],inactive
same,Potency,[5],20.9 µM (active)
same,Potency,[7],20.9 µM (active)
Clc1ccc(-c2nc3sccn3c2C=NOCc2ccc(Cl)c(Cl)c2)cc1,Potency,[1],inactive
same,Potency,[2],inactive
same,Potency,[3],inactive
same,Potency,[4],3.79 µM (active)
O=C(CCc1ccc(O)cc1)c1c(O)cc(O)cc1O[C@@H]1O[C@H](CO)[C@H](O)[C@H](O)[C@H]1O,Potency,[1],inactive
same,Potency,[2],inactive
CC(C)(C)Cn1c(N)nc2ccc(-c3[nH]c(C(C)(C)C)nc3-c3ccc(F)cc3)nc21,Potency,[1],inactive
same,Potency,[2],inactive
same,Potency,[3],15.1 µM (active)
same,Potency,[4],5.35 µM (active)
same,Potency,[8],17.8 µM (active)
same,Potency,[5],2.9 µM (active) and 16.6 µM (active)
same,Potency,[7],2.58 µM (active) and 16.6 µM (active)
OC[C@H]1O[C@@H](n2cnc3c2NC=NC[C@@H]3O)C[C@H]1O,Potency,[1],inactive
same,Potency,[2],inactive
CC(C)OC(=O)CCCC=CC[C@@H]1[C@H](C=C[C@@H](O)COc2cccc(C(F)(F)F)c2)[C@H](O)C[C@@H]1O,Potency,[1],inactive
same,Potency,[2],inactive
CC(C)C[C@H](CC(=O)O)C(=O)N[C@@H](Cc1c[nH]c2ccccc12)C(=O)N[C@@H](C)c1ccccc1,Potency,[1],inactive
same,Potency,[2],inactive
CC(=NNC(=S)N1CCC1)c1ccccn1,Potency,[1],inactive
same,Potency,[2],inactive
CC=C(C)C(=O)O[C@H]1C(C)=C[C@]23C(=O)[C@@H](C=C(CO)[C@@H](O)[C@]12O)[C@H]1[C@@H](C[C@H]3C)C1(C)C,Potency,[1],inactive
same,Potency,[2],inactive
Cc1[nH]c(C=C2C(=O)Nc3ccc(S(=O)(=O)Cc4c(Cl)cccc4Cl)cc32)c(C)c1C(=O)N1CCC[C@H]1CN1CCCC1,Potency,[1],inactive
same,Potency,[2],inactive
Cc1nnc(C(C)C)n1C1C[C@H]2CC[C@@H](C1)N2CC[C@H](NC(=O)C1CCC(F)(F)CC1)c1ccccc1 (some centres undefined),Potency,[1],inactive
same,Potency,[2],inactive
C[C@]12CC[C@@H]3c4ccc(O)cc4C[C@@H](CCCCCCCCCS(=O)CCCC(F)(F)C(F)(F)F)[C@H]3[C@H]1CC[C@H]2O (some centres undefined),Potency,[1],inactive
same,Potency,[2],inactive
CC[C@@H]1C=C(C)C[C@H](C)C[C@H](OC)[C@H]2O[C@@](O)(C(=O)C(=O)N3CCCC[C@@H]3C(=O)O[C@H](C(C)=C[C@@H]3CC[C@H](Cl)[C@H](OC)C3)[C@H](C)[C@@H](O)CC1=O)[C@H](C)C[C@H]2OC,Potency,[1],inactive
same,Potency,[2],inactive
CO[C@H]1C[C@@H]2CC[C@@H](C)[C@@](O)(O2)C(=O)C(=O)N2CCCC[C@@H]2C(=O)O[C@H]([C@@H](C)C[C@@H]2CC[C@H](O)[C@H](OC)C2)CC(=O)[C@H](C)C=C(C)[C@@H](O)[C@@H](OC)C(=O)[C@H](C)C[C@H](C)C=CC=CC=C1C,Potency,[1],inactive
same,Potency,[2],inactive
CC=CC[C@@H](C)C(=O)[C@H]1C(=O)N[C@@H](C(C)C)C(=O)N(C)CC(=O)N(C)[C@@H](CC(C)C)C(=O)N[C@@H](C(C)C)C(=O)N(C)[C@@H](CC(C)C)C(=O)N[C@@H](C)C(=O)N[C@H](C)C(=O)N(C)[C@@H](CC(C)C)C(=O)N(C)[C@@H](CC(C)C)C(=O)N(C)[C@@H](C(C)C)C(=O)N1C,Potency,[1],inactive
same,Potency,[2],inactive
